Screening results deposited in PubChem by National Center for Advancing Translational Sciences (NCATS).
Hits are enriched below; roughly 11% of the tested compounds scored in any of these assays.
3T3 cytotox: Cytotoxic Profiling in NIH 3T3 Cell Line of Diverse Libraries Using Quantitative High-Throughput Screening | NIH 3T3 viability, CellTiter-Glo ATP luminescence, 48-72 h | Potency, µM (top dose mostly 96.7 µM), for inactives: top-dose activity change, negative = cytotoxicity, actives largely listed as inhibitors | 94,000 compounds, 4.3% hits | AID 1345082, 2018; further: nearly all actives have a fitted effect of over 55% in size
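Cytotoxicity is measured as loss of cellular ATP: NIH 3T3 cells (400/well) are exposed to compound for 48 or 72 hr at 37 °C, then CellTiter-Glo luminescence is imaged after 10 min at room temperature.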
HEK cytotox: Cytotoxic Profiling in HEK 293 Cell Line of Diverse Libraries Using Quantitative High-Throughput Screening; AID 1345083, 2018; 94,000 compounds, 6.6% hits; HEK 293 viability, ATP luminescence (CellTiter-Glo), 48-72 h; Potency, µM (titrated, usually from 115 µM), without a hit: top-dose activity change, negative = cytotoxicity, hits mostly inhibitors; further: nearly all actives have a fitted effect of over 60% in size
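Cytotoxicity was scored by loss of ATP-coupled luminescence (CellTiter-Glo) in HEK 293 cells. Compound treatment ran 48 or 72 hr at 37 degree Celsius, 5% CO2, 95% humidity.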
NPR1 antag: Natriuretic polypeptide receptor (hNpr1) antagonism - Primary qHTS; Atrial natriuretic peptide receptor 1 (Homo sapiens), P16066; HEK293 hNpr1 GloSensor cGMP, ANP-stimulated luminescence; Potency, µM (titrated, usually from 46.3 µM), inactives show at the top dose activity change, negative = inhibition, hits mostly inhibitors; 76,000 compounds, 1.6% hits; calls by dose curve; further: nearly all actives have a fitted effect of over 60% in size
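Compound pre-incubated 30 min at room temperature on GloSensor-loaded HEK293 cells stably carrying hNpr1 and the pGS-40F cGMP biosensor. Stimulation uses hNppA at 0.1 nM final; luminescence is taken at baseline and 20 min post-agonist.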
Luciferase inh: Firefly luciferase inhibition profiling of diverse chemical library using quantitative high-throughput screening; purified P. pyralis luciferase, luminescence, biochemical; AID 1347043, 2019; 76,000 compounds, 2.5% hits; Potency, µM (doses to about 115 µM), hits mostly inhibitors; further: nearly all actives have a fitted effect of over 65% in size
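Inhibitors were tested against purified firefly luciferase in a biochemical, low-substrate format (both substrates at 10uM) and luminescence measured with a CCD imager.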
* marks the source's active call; other numbers are inactive results; i = inactive; ? = inconclusive; · = not tested or not shown; [ ] = another dose, or the depositor's remark. Unless noted, the call rests on the fitted dose curve; in most records, active means well fitted curve in the direction sought with a large enough effect; inconclusive means small, poorly fitted or top-dose-only effect, or another doubt; inactive means no such curve, though single readings can be large; an effect the other way counts as inactive or inconclusive. On the % scale 0 is the no-effect control and ±100 the full control effect; potency means the concentration at half of the fitted maximal effect.

SMILES	3T3 cytotox	HEK cytotox	NPR1 antag	Luciferase inh
COc1ccc(C(=O)NC2CCN(Cc3ccc(-c4ccccc4OC)cc3)C2)cc1 (centres undefined)	22.4µM*	?	·	·
COc1ccc(-c2ccc3nc(-c4ccccc4)oc3c2)c(OC)c1OC	?	44.7µM*	2.7%	i
Cc1ccc2oc([C@H]3CCN(Cc4c[nH]c5ccccc45)C3)nc2c1	56.2µM*	31.6µM*	?	i
COc1cccc(C(=O)N2C[C@H](C(N)=O)[C@H]3c4ccccc4N(CC4CC4)C(=O)[C@]32C)c1	?	-3.3%[57.5 µM]	·	·
COC(=O)[C@H](Cc1ccc(OC)cc1)NC(=O)[C@H]1CN(C(C)=O)CCN1C(=O)C1CCCCC1	?	2.5%	0.1%	i
CN1CC2(CCOC2)N(C2CCN(C(=O)COc3ccccc3)CC2)C1=O (centres undefined)	-35.9%	-19.2%	·	·
COc1cccc(CCC(=O)N2CCC(Cc3nc(C4CC4)n[nH]3)CC2)c1	4.6%	i	0.3%	i
COCCN[C@@H]1C[C@@H]2c3[nH]c4ccccc4c3C[C@@H](C(=O)OC)N2[C@H](c2ccccc2)C1	31.6µM*	28.2µM*	?	?
Cc1csc(NC(=O)c2nc(C(O)c3ccccc3)oc2C)n1 (centres undefined)	79.4µM*	?	?	i
Cn1cccc1C(=O)N1CCC(N2C(=O)C3(CCCC3)C2c2ccccc2)CC1 (centres undefined)	-29.7%	44.7µM*	-1.7%	i
CC(=O)NC1(C)CCN(Cc2cnc(-c3ccccc3OCc3ccccc3)s2)CC1	?	?	-1.1%[70.6 µM]	i
Cc1cccc(C(=O)N2CC(Oc3ccc(-c4nc(-c5ccccc5)no4)cc3)C2)c1	-27.8%	?	-5.5%	i
COC(=O)N1CCN(C(=O)c2nc3cccnc3n(CC(C)C)c2=O)CC1	-15.8%	-7.3%	·	·
Cc1cccc(-c2cnc3n[nH]c(-c4ccccc4)c3n2)c1	?	70.8µM*	-11.9%[70.6 µM]	i
COc1ccc(OC)c(-c2ncc3c(n2)OCCN(c2cccc(C(F)(F)F)c2)C3=O)c1	?	-25.0%	-9.4%	i
CCc1cccc(NC(=O)[C@@H]2CN(S(=O)(=O)CC)C[C@H]2c2ccncc2)c1	-22.7%	1.8%	·	·
COc1ccccc1-c1cccc(CN2CCC(NC(=O)Nc3ccccc3F)CC2)c1	17.8µM*	25.1µM*	·	·
Cc1ncc(CN2CCC(C(=O)Nc3cccc(-c4cc5ccccc5[nH]4)c3)CC2)cn1	?	20µM*	-1.4%	i
Cc1nn(-c2ccccc2)c2c1C(C(C)C)N(C1CN(C(=O)c3ccccc3)C1)C2=O (centres undefined)	?	44.7µM*	·	·
COc1ccc(-c2ccc3c(n2)CN(C)C(=O)CO3)cc1	100µM*	?	?	?
CC(C)CNC(=O)N1CCC(N2C(=O)C3(CCCCC3)C2c2ccncc2)CC1 (centres undefined)	-20.3%	1.0%	4.7%	i
CC(=O)N1CCN(C(=O)c2cc(-c3ccccc3C(F)(F)F)nc3c2cnn3C)CC1	-14.0%	1.0%	·	·
COc1ccccc1C(=O)N1CCC(N2C[C@H](O)C[C@H]2C(=O)NC2CCCCC2)CC1	-3.8%	i	8.8%	i
COc1ccc(S(=O)(=O)N2CCC3(CC2)CC(CC(=O)NC2CC2)CCO3)cc1 (centres undefined)	2.4%	-10.2%	-1.6%	i
O=C1Cc2c(-c3ccccc3Cl)n[nH]c2CN1CC1CC1	?	?	-5.9%[70.6 µM]	i
SMILES	3T3 cytotox	HEK cytotox	NPR1 antag	Luciferase inh
CN(C)c1cc(=O)c2ccnc(-c3ccc(N4CCOCC4)cc3)c2o1	?	i	-1.5%[70.6 µM]	44.7µM*
CC(=O)N1CCC2(CC1)CN(C(=O)c1cccc3[nH]ccc13)Cc1ccccc1O2	-1.5%	1.6%	·	·
CCOc1ccc(C2Cn3nnc(-c4nc(-c5cccc(OCC)c5)no4)c3CO2)cc1 (centres undefined)	-6.7%	-7.7%	-0.9%	i
COCCCNC(=O)c1cn2cc(-c3ccc(OC)cc3)sc2n1	39.8µM*	79.4µM*	·	·
CC(C)(C)COC(=O)N1CC(=O)N(CCCc2ccccc2)CC(O)C1 (centres undefined)	?	-25.6%	·	·
Cc1cc(F)ccc1OC1CN(C(=O)c2ccccc2)C1	?	?	-13.2%[70.6 µM]	17.8µM*
COc1cccc(NC(=O)N2CC[C@H]3CC(=O)N(c4ccccc4)CC[C@H]3C2)c1	i	i	4.7%[70.6 µM]	i
O=C1Cc2c(-c3cccc4ccccc34)n[nH]c2CN1CCc1ccncc1	?	79.4µM*	-4.5%[70.6 µM]	i
CCCCCNC(=O)C1CCCN(c2nccc(Nc3ccccc3OC)n2)C1 (centres undefined)	?	39.8µM*	·	·
Cc1ccc(C(=O)N2CCC(c3n[nH]c(=O)n3Cc3ccc(F)cc3)CC2)cc1F	?	-26.5%	-3.1%	i
CCCCN1CCc2[nH]cnc2C1c1cc(C)ccc1F (centres undefined)	-7.2%	-27.0%	1.3%	i
c1ccc2c(Cc3nnc([C@H]4CCN(C5CCCCC5)C4)o3)c[nH]c2c1	-27.4%[138 µM]	?	-2.7%[70.6 µM]	i
Cc1ccsc1-c1[nH]nc2ncc(-c3ccccc3)nc12	?	?	-11.2%[70.6 µM]	i
Fc1ccc(CN2CCC3(CC2)CC(c2cccnc2)=NO3)cc1	?	?	-4.7%[70.6 µM]	i
O=C(Nc1ccc(Cl)cc1)N1CCCC(C(=O)N2CCCC(c3nc4ncccc4[nH]3)C2)C1 (centres undefined)	22.4µM*	?	·	·
CNC(=O)[C@H]1C[C@H](Oc2cccnc2)CN1S(=O)(=O)c1ccccc1C	-20.0%	-0.9%	-18.8%	i
Cc1ccc(-c2ccc3c(n2)CN(C)C(=O)CO3)cc1	?	?	?	89.1µM*
COc1ccccc1-c1ccc(CN2CCC(NC(=O)c3ccc(Cl)cc3)C2)cc1 (centres undefined)	14.1µM*	25.1µM*	·	·
Fc1ccccc1-c1cnc2n[nH]c(-c3ccccc3)c2n1	89.1µM*	112µM*	-18.5%[70.6 µM]	i
O=C1NCCCc2[nH]c(-c3csc(-c4ccccc4)n3)nc21	?	?	-3.6%	25.1µM*
COc1ccc(Nc2ccnc(N3CCC(N[S+](=O)([O-])c4ccc(C)cc4)CC3)n2)cc1	25.1µM*	28.2µM*	·	·
COc1ccc(CN2C=C(C(=O)OCc3nc(C4CCCCC4)no3)C(C)=NS2(=O)=O)cc1	?	?	?	i
O=C(c1ccsc1)N1CCN(c2cc(-c3ccc(Cl)cc3)[nH]n2)CC1	25.1µM*	?	-25.7%	i
COc1ccc(-c2ccnc(-c3nnc(C)n3CCN(C)C)c2)cc1OC	25.1µM*	-16.9%[172 µM]	5.6%[70.6 µM]	i
Cc1cc(C)c(CNC(=O)c2cc(-c3ccccc3F)cc3c2OCCN3C)c(=O)[nH]1	50.1µM*	70.8µM*	-18.0%[70.6 µM]	i
CCC1(CC)CN(C(=O)C2CCC(=O)N(Cc3ccccn3)C2)CCO1 (centres undefined)	-12.2%	-7.0%	-2.8%	i
